From paper PMC5540273 (PLoS ONE, 2017)

Columns and labels:
Settings in all cases: concentration: 1 μM, replicates: in singlicate; n = 1
MEK5 = tested on: T1, MEK5
T1 construct: gene MAP2K5

MEK6 = tested on: T2, MEK6
T2 construct: gene MAP2K6

MELK = tested on: MELK
MERTK = tested on: MERTK
MET = tested on: MET
MINK = tested on: T3, MINK
T3 construct: gene MINK1

MKK7 = tested on: MKK7
MKNK1 = tested on: MKNK1
MKNK2 = tested on: MKNK2
MLCK = tested on: T4, MLCK
T4 construct: gene MYLK3
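Note: KINOMEscan kinase panel screen.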

| Structure (SMILES) | %Inh (MEK5) | %Inh (MEK6) | %Inh (MELK) | %Inh (MERTK) | %Inh (MET) | %Inh (MINK) | %Inh (MKK7) | %Inh (MKNK1) | %Inh (MKNK2) | %Inh (MLCK) |
| --- | --- | --- | --- | --- | --- | --- | --- | --- | --- | --- |
| N#Cc1cnc2cc(-c3cnc(CNCCN4CCOCC4)s3)ccc2c1Nc1ccc(Oc2ccccc2)cc1 [GW664114] | 99.9% | 0% | 15% | 72% | 7% | 95.2% | 6% | 6% | 6% | 0% |
| CN(c1ccc2c(c1)nc(NCc1ccccc1)n2C)c1ccnc(Nc2ccc(CS(C)(=O)=O)cc2)n1.Cl [GW811603] | 89% | 0% | 17% | 36% | 46% | 0% | 23% | 54% | 43% | 0% |
| O=C(Nc1n[nH]c2nc(-c3ccccc3O)ccc12)C1CC1 [SB-711880] | 63% | 0% | 0% | 27% | 0% | 74% | 0% | 0% | 38% | 57% |
| Cl.Cl.NC(CNC(=O)c1cc(Br)c(-c2ccnc3[nH]ccc23)s1)c1ccccc1 (stereo not drawn) [GSK1322949] | 59% | 0% | 74% | 58% | 22% | 69% | 0% | 68% | 99.9% | 70% |
| Cc1ccc(NC(=O)c2cccc(N3CCCCC3)c2)cc1-c1ccc(C(=O)NCC2CC2)cc1 [GSK1917008] | 20% | 35% | 0% | 18% | 0% | 0% | 0% | 10% | 18% | 0% |
| O=C(Nc1n[nH]c2cc(-c3cccs3)ccc12)C1CC1 [SB-731284] | 33% | 0% | 0% | 0% | 0% | 67% | 0% | 31% | 28% | 71% |
| CN(c1ccc(NC(=O)Nc2cccc(Cl)c2)cc1)c1ccnc(N)n1.Cl [GW830707] | 48% | 0% | 11% | 0% | 1% | 0% | 17% | 52% | 95.6% | 10% |
| CCn1c(-c2nonc2N)nc2c(-c3ccccc3)ncc(OCCCN)c21.O=C(O)C(F)(F)F.O=C(O)C(F)(F)F [GSK260205] | 92.8% | 0% | 20% | 7% | 21% | 95.7% | 0% | 0% | 1% | 9% |
| COc1cc(Nc2nccc(N3CCC(NS(=O)(=O)c4ccc(NC(C)=O)cc4)CC3)n2)cc(OC)c1OC [GSK1379825] | 88% | 24% | 19% | 38% | 0% | 0% | 15% | 0% | 83% | 0% |
